Shown are actives, neighbours in structure and some others; about 18% of the full set was active somewhere.
HepG2 tox = HepG2 cytotoxicity, counter-screen for TGF-b inhibitors; 0.76% of 410,000 active; HepG2 CAGA-GFP viability, ATP luminescence, 18 h; Potency, µM (doses to about 46.1 µM), for the others: top-dose activity change, negative = cytotoxicity, hits mostly cytotoxic; also: potency is read from the fitted curve at half-maximal effect
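CellTiter-Glo luminescence gave cytotoxicity after 18 hours at 37 degrees C. The cells were HepG2 CAGA-GFP in 1% FBS DMEM, stimulated with 500 pg/mL TGF-beta after compound addition. %Activity was normalised to no-cell wells (complete cell-killing) and DMSO (no toxicity), and curves were fitted and classified.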
TGFb SMAD3 inh = TGF-b pathway inhibition; Potency, µM (top dose mostly 46.1 µM), inactives show top-dose activity, negative = inhibition, actives largely listed as inhibitors; HepG2 CAGA-GFP TGF-b/SMAD3 reporter, GFP fluorescence, 18 h; TGF-beta stimulated, 500 pg/mL final; 1.2% of 410,000 active; also: potency is read from the fitted curve at half-maximal effect; % is scaled to controls: 0 for no effect and ±100 for the full control effect; nearly all actives have a fitted effect of over 65% in size
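GFP signal (ex488/em500-530) from TGF-beta-stimulated HEPG2 CAGA-GFP cells, 500 pg/mL final, 18 h at 37 degrees C in DMEM plus 1% FBS, normalized to unstimulated and DMSO-stimulated controls.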
TDP1 cell noCPT = qHTS for Inhibitors of human tyrosyl-DNA phosphodiesterase 1 (TDP1): qHTS in cells in absence of CPT. 15% of 420,000 active. Potency, µM (top dose mostly 46.2 µM), for the others: at the highest dose activity change, negative = growth inhibition, usual class: inhibitors. DT40 Tdp1-/- hTDP1 cells, no CPT, ATP luminescence, 48 h; also: potency is read from the fitted curve at half-maximal effect; % is scaled to controls: 0 for no effect and ±100 for the full control effect; nearly all actives have a fitted effect of over 55% in size
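DT40 Tdp1-/-;hTDP1 cells, no CPT (DMSO vehicle only), 400 cells/well; compounds pin-transferred; ≥48 hr, 37 °C; CellTiter-Glo 30 min RT dark, luminescence read.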
IL1B secr inh = inhibitors of inflammasome signaling (IL-1 beta secretion); THP-1 LPS/ATP IL-1B secretion, AlphaLISA, 16 h; active compounds read low; activity change, % at 57.5 µM; 4.7% of 360,000 active; AID 743279; in the data active = activity change below about -50%; inconclusive = mostly about -30% to -49%; also: % is scaled to controls: 0 for no effect and ±100 for the full control effect
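THP-1 cells pretreated 1 hr with compounds (up to 57.5 uM final), then stimulated with LPS (250 ng/mL final) plus ATP (1.25 mM final); secreted IL-1B measured by AlphaLISA after 16 hr, decreased signal indicating inhibition.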
TDP1 block = TDP1 (human) enzyme inhibition. Q9NUW8. recombinant TDP1, AlphaScreen DNA substrate cleavage. Potency, µM (series often up to 130 µM), for the others: at the top dose activity change, negative = inhibition, actives largely listed as inhibitors. 0.28% of 350,000 active. AID 485290; also: potency is read from the fitted curve at half-maximal effect; % is scaled to controls: 0 for no effect and ±100 for the full control effect; nearly all actives have a fitted effect of over 40% in size
Target sequence (Q9NUW8 whole entry, looked up): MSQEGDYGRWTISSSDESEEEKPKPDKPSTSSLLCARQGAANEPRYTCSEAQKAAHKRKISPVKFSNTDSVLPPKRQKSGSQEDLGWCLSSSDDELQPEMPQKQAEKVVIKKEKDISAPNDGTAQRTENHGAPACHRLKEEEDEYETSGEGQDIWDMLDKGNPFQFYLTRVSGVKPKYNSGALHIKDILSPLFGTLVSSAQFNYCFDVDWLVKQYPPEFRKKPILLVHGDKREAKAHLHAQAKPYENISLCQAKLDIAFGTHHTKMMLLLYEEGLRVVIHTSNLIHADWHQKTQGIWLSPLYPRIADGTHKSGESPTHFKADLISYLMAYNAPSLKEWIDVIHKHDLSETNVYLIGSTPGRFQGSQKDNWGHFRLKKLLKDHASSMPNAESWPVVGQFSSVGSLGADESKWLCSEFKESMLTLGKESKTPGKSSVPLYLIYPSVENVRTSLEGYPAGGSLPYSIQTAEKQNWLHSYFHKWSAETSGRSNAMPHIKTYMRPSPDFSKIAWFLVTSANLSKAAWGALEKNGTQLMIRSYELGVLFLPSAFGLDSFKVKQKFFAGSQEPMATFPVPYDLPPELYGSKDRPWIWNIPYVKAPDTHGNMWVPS
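Signal: AlphaScreen proximity between streptavidin donor and anti-FITC acceptor beads on intact substrate. Reaction: Tdp1 1 nM, substrate 15 nM final, 5 min RT after 15 min compound preincubation.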
TDP1 cell CPT = growth inhibition of DT40 Tdp1-/-;hTDP1 cells with camptothecin (screen for TDP1 inhibitors) | 12% of 420,000 active | Potency, µM (doses to about 46.2 µM), inactives show at the highest dose activity change, negative = growth inhibition, actives largely listed as inhibitors | chicken DT40 Tdp1-/-;hTDP1 cells + 20 nM CPT, ATP luminescence, 48 h | AID 686979; also: potency is read from the fitted curve at half-maximal effect; % is scaled to controls: 0 for no effect and ±100 for the full control effect; nearly all actives have a fitted effect of over 55% in size
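Cell growth measured by CellTiter-Glo luminescence after a minimum 48 h, 37 C compound exposure with 20 nM CPT in Tdp1-knockout DT40 cells stably expressing hTDP1, seeded 400/well; qHTS titration format.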
The depositor's hits bear a star; i = inactive; ? = inconclusive; . = no result shown; [ ] = remark or other dose. Unless noted, calls follow the shape of the dose curve; as a rule, active = well fitted curve in the direction sought with a large enough effect; inconclusive = small, poorly fitted or top-dose-only effect, or another doubt; inactive = no such curve, though single readings can be large; an effect the other way counts as inactive or inconclusive.

SMILES | HepG2 tox | TGFb SMAD3 inh | TDP1 cell noCPT | IL1B secr inh | TDP1 block | TDP1 cell CPT
COc1cc(-c2noc(-c3ccc(NC4CCCCC4)c([N+](=O)[O-])c3)n2)cc(OC)c1OC | 6.1% | ? | -25.6% | . | 11.4% | -28.8%
O=C(Nc1cc(-c2nc3ccccc3o2)ccc1Cl)c1cccc2c(Cl)cccc12 | 0.1% | 23.9% | -21.7% | . | 1.9% | ?
CCCCNC(=O)C1CCN(Cc2ccc(OCc3ccccc3)cc2)CC1 | -20.0% | 47.5% | ? | -7.8 | -2.6% | ?
O=C(Cn1c(=O)n(CCCS(=O)(=O)C2CCCCC2)c(=O)c2ccccc21)Nc1ccc(F)c(Cl)c1 | -1.5% | -10.6% | 0.6% | . | 2.5% | 6.5%
Cc1ccc(C(=O)/C=C/c2ccc3ncccc3c2)cc1 | -63.6% | ? | 29.1µM* | -58.0* | 7.3% | 18.4µM*
CN(C)c1ccc(/C=C2\CCC/C(=C\c3ccccc3)C2=O)cc1 | 2.2% | -2.9% | ? | -64.7* | 4.1% | ?
CC1(C(=O)Nc2cccc(Oc3ccccc3)c2)CCN1Cc1cc2ccccc2o1 (configuration not stated) | -2.2% | -9.8% | ? | -6.7 | . | 23.1µM*
COc1ccccc1Nc1cc(C(=O)NCCCN(C)c2ccccc2)c2ccccc2n1 | -9.6% | -23.9% | ? | . | 0.9% | ?
Cc1ccccc1Cc1c(C)nc2nc(SCC(=O)NCCc3ccc(Cl)cc3)nn2c1C | -5.8% | 0.1% | ? | . | 2.9% | 16.4µM*
COc1ccccc1C#Cc1ccc2c(=O)c3ccccc3n(C)c2c1 | -6.3% | -3.7% | ? | 24.4 | . | ?
CNc1snc(C)c1C(=O)OCC(=O)N(C)Cc1ccccc1 | -13.4% | ? | 18.4µM* | 29.6 | 0.7% | 14.6µM*
CC1(C)Cc2c(c(N3CCOCC3)nc3sc(C(=O)Nc4ccc(Cl)cc4)c(N)c23)CO1 | -5.5% | -7.0% | 23.1µM* | -1.1 | 1.9%[0.0935 µM] | ?
Nc1c(N=Nc2ccc(-c3ccc(N=Nc4cc(S(=O)(=O)O)c5ccccc5c4N)cc3)cc2)cc(S(=O)(=O)O)c2ccccc12 | . | . | ? | . | 20.4% | ?
Cc1ccc(C(=O)NC(=S)NNC(=O)c2ccccc2O)cc1 | -7.4% | -9.7% | ? | 66.9 | . | ?
O=C(N/N=C\c1ccc[nH]1)C1COc2ccccc2O1 (configuration not stated) | -17.9% | -9.0% | -0.2% | -18.0 | . | 6.5%
O=C(CNCc1cccs1)Nc1ccc(OC(F)(F)F)cc1 | -43.7% | 7.8% | -20.2% | -19.8 | . | 1.4%
Cc1csc2ncnc(NNC(=O)c3ccc(Cl)cc3)c12 | -50.8% | ? | 10.3µM* | 35.0 | 2.9% | ?
CN(C)c1ccc(CNc2ccc3c(c2)ncn3C(C)(C)C)cc1 | 3.9% | 0.0% | -27.2% | -24.1 | . | -91.6%
COc1ccc(N=C2NN=C(c3c(C)[nH]c4ccccc34)CS2)cc1 | -21.5% | ? | 23.1µM* | ? | 8.2% | ?
Cc1ncc(CN2CCCC(C(=O)Nc3ccc(-c4ccco4)cc3)C2)n1C (configuration not stated) | -5.3% | 4.8% | 20.6µM* | i | 3.5% | ?
Cc1ccc2nc(C(C)(C)C)c(Cc3ccccc3C(F)(F)F)n2c1 | -99.9% | ? | 14.6µM* | -8.5 | . | 16.4µM*
COc1cccc(-c2ccc(NC(=O)C3CCCN(Cc4ccco4)C3)cc2)c1 (configuration not stated) | -23.6% | -14.9% | 16.4µM* | -80.2* | . | ?
COC(=O)[C@@]12C[C@@H](CC(=O)NCc3ccc(C)o3)C(=O)N(Cc3ccco3)C1=CCC(C)(C)C2 | . | . | ? | -10.8 | . | ?
Cc1ccc(C)c(COC(=O)c2cc(S(=O)(=O)N3CCCCC3)ccc2N2CCOCC2)c1 | 22.9% | -14.0% | 13µM* | -9.5 | 0.1% | ?
O=C1COc2ccc(C(=O)CSc3nnc(Cc4ccccc4)o3)cc2N1 | -9.0% | -26.4% | 4.2% | 18.7 | . | -5.2%
SMILES | HepG2 tox | TGFb SMAD3 inh | TDP1 cell noCPT | IL1B secr inh | TDP1 block | TDP1 cell CPT
COc1cccc(C(c2nnnn2Cc2ccco2)N2CCN(c3cccc(C)c3C)CC2)c1OC (configuration not stated) | 0.5% | ? | 25.9µM* | -2.0 | 3.9% | ?
Cc1ccc(C(=O)Nc2nnc(SCc3cc(=O)n4ccc(C)cc4n3)s2)cc1 | 3.9% | -11.0% | -14.7% | . | 5.4% | 5.4%
CCN(CC)CCSc1nc2ccccc2c(=S)n1-c1ccccc1 | -16.8% | 1.4% | 23.1µM* | -56.0* | 3.7% | ?
Nc1cccc(-c2nc3cc(S(=O)(=O)c4ccc5oc(-c6cccc(N)c6)nc5c4)ccc3o2)c1 | -49.5% | ? | ? | -0.6 | 4.8% | 8.2µM*
CCn1c2ccccc2c2cc(NC(=O)CSc3nnc(-c4cccc(F)c4)o3)ccc21 | -1.4% | 0.0% | 14.6µM* | -6.2 | 4.9% | 16.4µM*
COc1ccc(-c2nsc(NC(=O)C(C)Oc3ccc(Cl)c(C)c3)n2)cc1 (configuration not stated) | -40.9% | ? | ? | . | 0.0% | 23.1µM*
COc1cccc(NC(=O)CN(C)S(=O)(=O)/C=C/c2ccccc2)c1 | -3.7% | -8.4% | -3.7% | -20.1 | 2.1% | -4.8%

Assay outcomes: PubChem, National Center for Advancing Translational Sciences (NCATS)
